Laboratory results as given in PubChem BioAssay (NCATS).
Results filed as inconclusive are left out. Unmarked numbers belong to inactive results. Calls follow the shape of the dose curve; as a rule, active = well fitted cell-killing curve with a large enough effect; inconclusive = small, poorly fitted or top-dose-only effect; inactive = no such curve, though single readings can be large or run the other way. Where a SMILES comes first, the peptide text is derived from it. Bridges are numbered along the chain shown (N, C = ends). [ ]: non-standard residue; d: D form. hArg = N=C(N)NCCCC[C@H](N)C(=O)O; Mpa = O=C(O)CCS

experiment: qHTS of pediatric cancer cell lines to identify multiple opportunities for drug repurposing: Primary screen for OHS-50 cells (AID 1347103); details: OHS-50 osteosarcoma viability, CellTiter-Glo luminescence, 48 h; series mostly up to 57.3 µM; activity change, negative = cytotoxic: at the top concentration;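 also: plate controls were DMSO neutral control for no effect and bortezomib positive control for full effect; nearly all actives have a fitted effect of over 40% in size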
Summary of the method: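 Cells (500-1,000/well) rested 5 h, then received compounds for 48 h; metabolically active cells were measured by CellTiter-Glo luminescence. Final concentrations spanned up to 46 µM (MIPE, 11-point) or 0.59 nM-46 µM (NPC, 8-point) in primary screens, 11-point in follow-ups.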

| SMILES | activity change, negative = cytotoxic |
| --- | --- |
| CC(=O)NS(=O)(=O)c1ccc(N)cc1 | 15.5% |
| CCCCCC(C)N (stereo not drawn) | -1.4% |
| CCCCCCCCCCC(CO)CCCCCCCC (stereo not drawn) | -6.51% |
| CC1(c2ccccc2)OC(C(=O)O)=CC1=O (stereo not drawn) | 13.6% |
| NC(=O)NS(=O)(=O)c1ccc(N)cc1 | 9.22% |
| CN1CCCN=C1COC(=O)C(O)(c1ccccc1)C1CCCCC1 (stereo not drawn) | -9.75% |
| CC[C@H](C)[C@H](N)C(=O)O | 15.5% |
| OCC(O)CS (stereo not drawn) | 15.4% |
| CO[C@@]1(NC(=O)C(C(=O)O)c2ccc(O)cc2)C(=O)N2C(C(=O)O)=C(CSc3nnnn3C)CO[C@@H]21 (stereo partly drawn) | -4.68% |
| Cn1c([N+](=O)[O-])cnc1COC(N)=O | -7.31% |
| CCN1CC(CCN2CCOCC2)C(c2ccccc2)(c2ccccc2)C1=O (stereo not drawn) | -1.76% |
| NCC1CCC(C(=O)Oc2ccc(CCC(=O)O)cc2)CC1 (stereo not drawn) | -3.53% |
| C[n+]1ccccc1/C=N/O | 8.26% |
| COc1ccc(O)cc1 | -24.5% |
| NC(=O)[C@@H]1CSSCCC(=O)N[C@@H](CCCCN=C(N)N)C(=O)NCC(=O)N[C@@H](CC(=O)O)C(=O)N[C@@H](Cc2c[nH]c3ccccc23)C(=O)N2CCC[C@H]2C(=O)N1 ([Mpa][hArg]GDWPC-NH2; disulfide 1-7) | 2.32% |
| CCCCCCCCCCCCCCCCN | -5.3% |
| COc1ccc(Cc2cnc(N)nc2N)cc1OC | 14.9% |
| CCOC(=O)c1cccnc1 | 13.8% |
| CC1(C)S[C@@H]2[C@H](N=CN3CCCCCC3)C(=O)N2[C@H]1C(=O)O | -7.98% |

| SMILES | activity change, negative = cytotoxic |
| --- | --- |
| O=c1[nH]cnc2nc[nH]c12 | 63.1% |
| CCCCCCCCCCCCCCCCCCO | -3.43% |
| COCC(=O)Nc1c(I)c(C(=O)NCC(O)CO)c(I)c(C(=O)N(C)CC(O)CO)c1I (stereo not drawn) | 9.29% |
| COc1nccnc1NS(=O)(=O)c1ccc(N)cc1 | -13.9% |
| O=c1[nH]c(=O)n([C@H]2C[C@H](O)[C@@H](CO)O2)cc1I | 2.8% |
| CCN(CC)CCc1nc(-c2ccccc2)no1 | 20.7% |
| O=C1C(c2[nH]c3ccccc3c2O)=Nc2ccccc21 | -12.9% |
| CCCCCCCC(=O)OCC(O)CO (stereo not drawn) | -6.92% |
| O=C(O)Cc1ccc(CCNS(=O)(=O)c2ccc(Cl)cc2)cc1 | 7.84% |
| COc1ccc(-c2cc(=O)c3c(O)cc(O[C@@H]4O[C@H](CO[C@@H]5O[C@@H](C)[C@H](O)[C@@H](O)[C@H]5O)[C@@H](O)[C@H](O)[C@H]4O)cc3o2)cc1O | 22.2% |
| Nc1c2c(nc3c1CCC3)CCCC2 | 8.68% |
| CCN(CC)C(=O)c1cccc(C)c1 | 2.27% |
| CCCNC(C)(C)COC(=O)c1ccccc1 | -11.5% |
| CC(C)(C)C(=O)OCOC(=O)[C@@H]1N2C(=O)[C@@H](NC(=O)[C@H](N)c3ccccc3)[C@H]2SC1(C)C | -9.58% |
| Cc1c(Cn2ccnc2)c2ccccc2n1CCC(=O)O | 25.2% |
| CC1CCN(CCCC(=O)c2ccc(F)cc2)CC1 | -8.79% |
| CC(=O)Nc1ccc(OCCOCCOc2ccc(NC(C)=O)cc2)cc1 | -1.94% |
| CCCCCCCCCCOc1cc2c(=O)c(C(=O)OCC)c[nH]c2cc1OCC | -4.02% [at 6.18 µM] |
| O=C1CC[C@@H](C(=O)O)N1 | -8.96% |
